# From PubChem
# MARV entry inh: qHTS for inhibitors of binding or entry into cells for Marburg Virus; Marburg virus pseudotyped entry inhibition, cell reporter; Potency, µM (series often up to 37.8 µM), without a hit: at the highest dose activity change, negative = inhibition, hits mostly inhibitors; 1.8% of 300,000 active; calls by dose curve; tested in HEK293 cells
# RE007 growth inh: qHTS Assay for Inhibitors of the HIV-1 protein Vpr | S. pombe RE007 Vpr strain, BacTiter-Glo ATP luminescence, 24 h | Potency, µM (series often up to 92.2 µM), inactives show at the highest dose activity change, negative = less growth, usual class: inhibitors | 0.21% of 360,000 active; active = well fitted falling curve with a large enough effect; inconclusive = small, poorly fitted or top-dose-only effect; inactive = no such curve, though single readings can be large or run the other way; also: nearly all actives have a fitted effect of over 50% in size
#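 Fission yeast strain RE007, carrying one chromosomally integrated HIV-1 vpr copy, was seeded at OD 0.01 in PMG+AL medium with 23 nL pinned compound. After 24 h at 30 °C and 99% humidity, viability was read by BacTiter-Glo luminescence.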
# Lassa entry inh: qHTS for Inhibitors of binding or entry into cells for Lassa Virus; Lassa virus pseudotype entry inhibition, cell reporter; 1.2% of 300,000 active; AID 540256, 2011; Potency, µM (top dose mostly 37.9 µM), for the others: top-dose activity change, negative = inhibition, usual class: inhibitors; calls by dose curve; tested in HEK293 cells; also: nearly all actives have a fitted effect of over 50% in size
# Sm TGR block: qHTS Assay for the Inhibitors of Schistosoma Mansoni Peroxiredoxins; purified TGR, DTNB reduction, TNB absorbance 405 nm; Potency, µM (doses to about 114 µM), without a hit: at the top dose activity change, negative = inhibition, most hits filed as inhibitors; 3% of 360,000 active; also: nearly all actives have a fitted effect of over 60% in size
#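 First, TGR (20 nM dispensed) and NADPH were mixed with compound. Second, a 15 min room-temperature incubation followed. Third, further NADPH and then DTNB were added to start the reaction. Finally, TNB absorbance was monitored kinetically.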
# HCV inh: qHTS Assay for Inhibitors of Hepatitis C Virus (HCV); Huh7.5.1 HCVcc-Cre infection, luciferase reporter, 44 h; Potency, µM (highest dose often 41.8 µM), for inactives: at the top dose activity change, negative = inhibition, most hits filed as inhibitors; 3.4% of 340,000 active; AID 651820, 2012
#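 Reporter virus HCVcc-Cre (~0.5 moi) infects cells exposed to compound; seeding density 1,000 cells/well with 4 h settling beforehand. Luminescence, 15 sec read, taken 44 h post-infection following a 15 min RT substrate incubation.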
# FMDV inh: High Throughput Screening for Foot and Mouth Disease Virus Antivirals | FMDV antiviral cell-based qHTS | Potency, µM (titrated, usually from 57.9 µM), without a hit: at the highest dose activity change, negative = inhibition, actives largely listed as inhibitors | 1.2% of 410,000 active; calls by dose curve; tested in HEK293T cells; also: read-out not given here; nearly all actives have a fitted effect of over 45% in size
# An asterisk follows results filed as active; ? = inconclusive; . = no result given; [ ] = another dose, or the depositor's remark. Sampled rows, rich in hits. Any-hit rate of the full collection: about 7.2%. Unless noted, calls follow the shape of the dose curve; as a rule, active = well fitted curve in the direction sought with a large enough effect; inconclusive = small, poorly fitted or top-dose-only effect, or another doubt; inactive = no such curve, though single readings can be large; an effect the other way counts as inactive or inconclusive. % is scaled to controls: 0 for no effect and ±100 for the full control effect; potency is read from the fitted curve at half-maximal effect.
SMILES,MARV entry inh,RE007 growth inh,Lassa entry inh,Sm TGR block,HCV inh,FMDV inh
CC/C(=N\N1CCCCCC1)c1c(O)n(-c2ccccc2C)c(=O)[nH]c1=O,-21%,7%,10µM*,-4%,?,?
CC(C)ON([C@@H](C(=O)NO)C(C)C)S(=O)(=O)c1ccc(-c2ccccc2)cc1,5.2µM*,.,3.7µM*,.,.,.
O=C(Nc1ccc(N2CCOCC2)cc1N1CCOCC1)c1ccc(Cl)cc1,-6%,-7%,-13%,2%,?,-27%
Cc1cccc(NS(=O)(=O)c2ccc(NC(=O)CN(c3cc([N+](=O)[O-])ccc3C)S(C)(=O)=O)cc2)c1,?,-5%,?,-2%,?,?
CC(C)Oc1ccc(C(=O)NC2=NCCS2)cc1,8.9µM*,-1%,?,-7%,21%,-24%
CCCOC(=O)CSC1=C(C#N)[C@H](c2ccccc2OC)[C@H](C#N)C(=O)N1,6%,.,.,.,.,.
CCN1CCN(C(=O)c2cc(COc3ccc4ncccc4c3)on2)CC1,-19%[46.1 µM],2%,.,.,11µM*,?
O=C(NCC(c1ccc(Cl)cc1)N1CCCCC1)c1ccc(F)cc1 (centres undefined),2.8µM*,.,-26%[46.1 µM],2%,.,-3%
O=C(c1ccccc1Cl)N(Cc1ccco1)Cc1ccco1,?,.,15%[46.1 µM],2%,.,-14%
CSc1nc2sc3c(c2c(=O)n1-c1ccc(C)c(Cl)c1)CCN(C(C)=O)C3,-3%[46.1 µM],.,1%[46.1 µM],-8%,.,0%
O=C(Nc1ccccc1)c1ccc(S(=O)(=O)NCc2cccnc2)cc1,?,-12%,-46%,3%,8.9µM*,?
O=C1c2[nH]nc(-c3ccccc3O)c2C(c2cccc(Cl)c2)N1Cc1ccco1 (centres undefined),13µM*,14%,?,-11%,13µM*,?
O=C(O)c1ccc2c(c1)C1C=CCC1C(c1ccncc1)N2 (centres undefined),?,-2%,-3%,22µM*,47%,-10%
COc1ccc(C(=O)NC(=S)NC(C)C)cc1Br,-5%,-12%,1%,16µM*,?,16%
Cn1c(=O)c2c(nc(CN3CCc4ccccc4C3)n2Cc2ccccc2)n(C)c1=O,?,8%,-29%,-17%,13µM*,?
CCCCN1Cc2c(nc3cc(-c4ccco4)[nH]n3c2=O)C1=O,?,-9%,-1%[46.1 µM],20µM*,11%,13%
Cc1ncc2c(c1CNC(=O)c1cncs1)CCN(C(=O)c1ccc(C(C)(C)C)cc1)C2,.,.,.,.,.,3%
O=C1Nc2ccccc2/C1=C\c1cccn1-c1ccc(OC(F)(F)F)cc1,-29%,-1%,0%,-17%,0.56µM*,?
CCCCC/C=C\C/C=C\C/C=C\C/C=C\CCCC(=O)O[C@H](COCCCCCCCCCCCCCCCC)COP(=O)([O-])OCC[N+](C)(C)C,.,.,.,.,.,5%[6.7 µM]
Cc1ccccc1[C@@H](OCCN(C)C)c1ccccc1,-36%,.,.,.,.,.
COc1ccc2c(c1)c(CCN)c(C)n2Cc1ccccc1,?,-10%,?,-29%,?,-10%
O=C(NCc1nnc2n1CCN(Cc1cccc(C(F)(F)F)c1)CC2)c1ccncc1,.,.,.,.,.,-12%
CC1=CC(C)(C)Nc2ccc(OS(=O)(=O)c3ccc(C)cc3)cc21,-17%,7%,-14%,?,?,-23%
CCOC(=O)c1cc(CC)sc1NC(=O)CCC(=O)O,-17%,-8%,6%,-21%,9%,0%
COc1cccc(N2CCN(C(=O)c3cc(-c4ccccc4)nc4c3cnn4C(C)C)CC2)c1,.,3%,.,.,11µM*,0%
SMILES,MARV entry inh,RE007 growth inh,Lassa entry inh,Sm TGR block,HCV inh,FMDV inh
CCOc1ccc(N2C(=O)CC(NC3CCN(C(=O)c4ccc(F)cc4)CC3)C2=O)cc1 (centres undefined),1%,?,?,18µM*,24%,-11%
COC(=O)c1[nH]c2cc(OC)ccc2c1NC(=O)c1c(F)cccc1F,.,6%,.,0%,13µM*,12%
CC1C(=O)OC2C(O)C34C5CC(C(C)(C)C)C36C(OC(=O)C6O)OC4(C(=O)O5)C12O (centres undefined),.,.,.,.,.,-16%
Cc1ccc(S(=O)(=O)c2nc(C)oc2NCc2ccccc2)cc1,1%,.,.,2µM*,12%,.
COc1cc2c(cc1OC)CN(C(=O)c1cccc(S(=O)(=O)N3CCc4ccccc43)c1)CC2,4µM*,3%,4µM*,-12%,?,-34%
CCc1ccc(S(=O)(=O)N(C(=O)c2ccncc2)c2ccc(OC(=O)c3ccncc3)cc2)cc1,?,41%,-3%,-16%,-6%,-17%
COc1ccc(OCC(O)CNC2CCCC2)cc1 (centres undefined),1%[46.1 µM],-16%,0%[46.1 µM],-15%,-3%,-14%
COc1ccc(N=C2NC(=O)/C(=C\c3ccco3)S2)cc1,4%[46.1 µM],-21%,?,28µM*,18%,48%
O=C(/C=C/c1ccc(Cl)cc1Cl)c1nc2ccccc2[nH]1,-38%,7.9µM*,-18%,-17%,18%,-9%
CCCCN([C@H](CO)C(C)C)S(=O)(=O)c1ccccc1Br,.,-9%,.,.,-6%,0%
O=C(Nc1ccccn1)c1csc2c1CCCC2,?,?,?,.,-15%,25%
CCCc1ncc(C[n+]2ccccc2C)c(N)n1,.,-17%,.,45µM*,5%,0%
OCCN1CCN(CCCN2c3ccccc3C=Cc3ccccc32)CC1,7.9µM*,.,?,.,.,.
COC(=O)C1=C(C(=O)OC)[C@@H]2Nc3ccccc3[C@@]23C[C@@H](C(=O)OC)N(C(=O)Nc2ccc(C(F)(F)F)cc2)C3=N1,-15%[14.2 µM],.,.,.,.,.
CCOC(=O)N1CCc2c(sc3c2c(=O)n(CCc2ccccc2)c(=O)n3CC(=O)Nc2ccccc2C)C1,-10%[46.1 µM],.,0%[46.1 µM],-12%,.,-14%
COC(=O)c1cc2ccccc2c([N+](=O)[O-])c1O,-1%[46.1 µM],-27%,7%[46.1 µM],.,9%,-5%
CCN1/C(=C/c2ccc3cccc(C)c3[n+]2CC)Sc2ccccc21,2.6µM*,?,6.5µM*,26%,6.3µM*,7.9µM*
